Data reported in the supplement of paper PMC10849652.
About 8,800 targets were measured; listed, in parts, are those with a hit and a random draw of the rest. About 0.5% of all pairs of compound and target were hits.

What was measured:
Assay in all cases: log2 fold change, soluble protein after heating vs DMSO (PISA); higher = thermal stabilisation; K562 lysate, 10 uM; active = over 0.2 and 3.5 SD of the protein, either way, in both replicates (recomputed)
ibrutinib = compound: C=CC(=O)N1CCC[C@@H](n2nc(-c3ccc(Oc4ccccc4)cc3)c3c(N)ncnc32)C1 [ibrutinib]
Outline: (§1)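 Following dounce homogenisation of K562 pellets in PBS pH 7.4 with 1 mM MgCl2, crude extract at 1 mg/mL protein was incubated for 30 min with 10 μM compound. Aliquots were then heated for 3 min over 48°C-58°C and pooled, NP-40 was added to 0.5% at 4°C, and soluble protein was recovered as the supernatant at 21,000xg for 90 min. Channel-sum-equalised TMTpro 16plex LC-MS/MS quantified this protein. Each value, from duplicates, is a log-two fold change in thermal stability relative to solvent controls.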

[1] = compound: CC(=O)c1cnc2ccc(-c3cc(Cl)c(O)c(Cl)c3)nc2c1N[C@H]1CC[C@H](CN(C)C)CC1
Outline: as §1

ralimetinib = compound: CC(C)(C)Cn1c(N)nc2ccc(-c3[nH]c(C(C)(C)C)nc3-c3ccc(F)cc3)nc21 [ralimetinib]
Outline: as §1

[2] = compound: CC(C)(O)CC(=O)NCCn1ccc2ncnc(Nc3ccc(Oc4cccc(C(F)(F)F)c4)c(Cl)c3)c21
Outline: as §1

[3] = compound: CC(C)C1=C2N=C(C=C(N2N=C1)NCC3=CC=CC=C3)NCCCCCCN
Outline: as §1

[4] = compound: CC1=C(C(CC(=O)N1)C2=CC=C(C=C2)C(F)(F)F)C(=O)NC3=C(C=C4C(=C3)C=NN4)F
Outline: as §1

[5] = compound: CC1=C(C2=C(C=C1)C(=O)C3=CC=CC=C3N2CCCN)C
Outline: as §1

[6] = compound: CC1=C(C=C(C=C1)NC(=O)C2=CC(=CC=C2)C(C)(C)C#N)NC3=CC4=C(C=C3)N=CN(C4=O)C
Outline: as §1

[7] = compound: CC1=C(C=C(C=C1)NC(=O)C2=CC(=CC=C2)N(C)C)NC(=O)C3=CC=C(C=C3)O
Outline: as §1

[8] = compound: CC1=CC=C(C=C1)SC2=C3C=C(SC3=CN=C2)C(=O)N
Outline: as §1

Measured: log2 fold change

PTK2B (UniProt Q14289)
inactive: ibrutinib 0.014 | [1] 0.073 | ralimetinib -0.04 | [2] -0.072 | [3] -0.005 | [4] -0.039 | [5] -0.001 | [6] -0.049 | [7] 0.013 | [8] -0.022

PREP (UniProt P48147)
inactive: ibrutinib 0.019 | [1] 0 | ralimetinib 0.015 | [2] 0.004 | [3] -0.008 | [4] 0.011 | [5] -0.009 | [6] -0.006 | [7] 0.006 | [8] 0.011

PHKG2 (UniProt P15735)
inactive: ibrutinib -0.099 | [1] 0.168 | ralimetinib 0.003 | [2] -0.011 | [3] 0.03 | [4] -0.029 | [5] -0.018 | [6] -0.018 | [7] -0.004 | [8] -0.027

POLD3 (UniProt Q15054)
inactive: ibrutinib 0.018 | [1] 0.006 | ralimetinib -0.027 | [2] -0.004 | [3] 0.035 | [4] 0.019 | [5] -0.008 | [6] -0.022 | [7] -0.017 | [8] -0.038

PIKFYVE (UniProt Q9Y2I7)
Sequence of UniProt Q9Y2I7 (Q9Y2I7 whole entry, looked up): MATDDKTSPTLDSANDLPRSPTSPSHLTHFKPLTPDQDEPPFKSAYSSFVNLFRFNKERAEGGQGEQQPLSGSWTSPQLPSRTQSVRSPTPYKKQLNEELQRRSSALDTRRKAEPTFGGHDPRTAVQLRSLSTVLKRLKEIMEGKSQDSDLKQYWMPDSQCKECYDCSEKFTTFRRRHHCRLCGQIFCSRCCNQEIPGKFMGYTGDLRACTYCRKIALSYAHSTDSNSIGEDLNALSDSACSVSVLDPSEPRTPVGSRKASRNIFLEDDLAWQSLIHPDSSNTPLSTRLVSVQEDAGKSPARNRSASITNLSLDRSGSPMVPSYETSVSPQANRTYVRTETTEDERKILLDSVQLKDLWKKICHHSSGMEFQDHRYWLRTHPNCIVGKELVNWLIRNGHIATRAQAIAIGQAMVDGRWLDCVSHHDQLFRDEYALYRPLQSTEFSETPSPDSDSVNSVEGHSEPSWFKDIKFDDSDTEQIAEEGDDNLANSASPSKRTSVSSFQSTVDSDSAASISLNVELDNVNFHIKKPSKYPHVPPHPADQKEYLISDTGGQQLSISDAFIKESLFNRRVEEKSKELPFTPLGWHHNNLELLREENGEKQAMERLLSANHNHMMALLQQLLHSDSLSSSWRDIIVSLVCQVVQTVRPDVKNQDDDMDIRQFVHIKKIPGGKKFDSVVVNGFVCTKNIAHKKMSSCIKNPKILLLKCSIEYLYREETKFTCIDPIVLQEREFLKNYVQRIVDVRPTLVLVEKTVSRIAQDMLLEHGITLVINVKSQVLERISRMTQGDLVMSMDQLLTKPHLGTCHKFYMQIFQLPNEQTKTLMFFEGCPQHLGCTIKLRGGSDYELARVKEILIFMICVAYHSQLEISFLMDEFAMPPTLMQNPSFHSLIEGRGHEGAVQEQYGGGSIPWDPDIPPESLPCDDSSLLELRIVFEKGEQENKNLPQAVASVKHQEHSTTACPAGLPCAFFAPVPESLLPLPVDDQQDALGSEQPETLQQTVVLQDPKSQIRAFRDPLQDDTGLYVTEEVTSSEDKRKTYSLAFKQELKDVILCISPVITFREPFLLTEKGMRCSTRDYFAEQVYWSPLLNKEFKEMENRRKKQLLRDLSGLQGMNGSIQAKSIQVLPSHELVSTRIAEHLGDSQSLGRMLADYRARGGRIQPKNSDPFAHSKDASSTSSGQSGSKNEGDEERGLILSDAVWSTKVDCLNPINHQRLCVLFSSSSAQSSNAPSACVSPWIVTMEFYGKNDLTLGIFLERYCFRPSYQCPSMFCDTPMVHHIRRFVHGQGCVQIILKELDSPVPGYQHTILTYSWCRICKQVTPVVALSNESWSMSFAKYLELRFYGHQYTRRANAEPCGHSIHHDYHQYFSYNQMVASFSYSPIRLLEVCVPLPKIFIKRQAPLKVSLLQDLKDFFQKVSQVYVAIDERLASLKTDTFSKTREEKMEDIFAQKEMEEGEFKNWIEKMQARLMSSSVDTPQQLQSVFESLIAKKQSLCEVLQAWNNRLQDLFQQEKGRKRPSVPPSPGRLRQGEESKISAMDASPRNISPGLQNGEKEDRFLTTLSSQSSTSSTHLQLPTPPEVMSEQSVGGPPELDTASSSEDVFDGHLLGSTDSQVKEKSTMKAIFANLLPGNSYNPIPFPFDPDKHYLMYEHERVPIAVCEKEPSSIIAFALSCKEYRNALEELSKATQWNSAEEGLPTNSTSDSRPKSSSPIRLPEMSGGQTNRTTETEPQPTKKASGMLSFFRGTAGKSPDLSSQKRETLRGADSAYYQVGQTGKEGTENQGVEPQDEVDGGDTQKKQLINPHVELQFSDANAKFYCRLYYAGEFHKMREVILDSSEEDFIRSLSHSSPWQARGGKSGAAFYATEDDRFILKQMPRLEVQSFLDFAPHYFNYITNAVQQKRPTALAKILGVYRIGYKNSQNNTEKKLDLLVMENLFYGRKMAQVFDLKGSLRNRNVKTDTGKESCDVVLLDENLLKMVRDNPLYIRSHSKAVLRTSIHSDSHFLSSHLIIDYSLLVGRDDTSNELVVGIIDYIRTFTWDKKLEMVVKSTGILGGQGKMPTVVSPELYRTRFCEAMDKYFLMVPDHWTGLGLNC
inactive: ibrutinib 0.019 | [1] -0.012 | ralimetinib 0.011 | [2] -0.012 | [3] 0 | [4] 0.042 | [5] 0.003 | [6] -0.044 | [7] 0.016 | [8] -0.004

PTGES2 (UniProt Q9H7Z7)
Sequence of UniProt Q9H7Z7 (Q9H7Z7 whole entry, looked up): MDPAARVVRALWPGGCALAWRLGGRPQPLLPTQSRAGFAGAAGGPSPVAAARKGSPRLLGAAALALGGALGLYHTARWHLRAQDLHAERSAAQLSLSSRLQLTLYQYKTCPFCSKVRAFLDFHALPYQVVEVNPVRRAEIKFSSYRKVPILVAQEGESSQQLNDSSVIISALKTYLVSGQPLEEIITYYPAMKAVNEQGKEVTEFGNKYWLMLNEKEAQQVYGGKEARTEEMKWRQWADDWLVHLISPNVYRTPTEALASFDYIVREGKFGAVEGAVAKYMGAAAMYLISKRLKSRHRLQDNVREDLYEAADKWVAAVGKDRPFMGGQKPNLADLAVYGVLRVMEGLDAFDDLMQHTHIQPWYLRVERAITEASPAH
inactive: ibrutinib -0.035 | [1] -0.092 | ralimetinib -0.004 | [2] 0.167 | [3] 0.132 | [4] -0.029 | [5] -0.002 | [6] 0.001 | [7] -0.082 | [8] 0.036

PDS5A (UniProt Q29RF7)
inactive: ibrutinib 0 | [1] 0.013 | ralimetinib 0.008 | [2] -0.017 | [3] -0.029 | [4] 0.023 | [5] -0.038 | [6] 0.017 | [7] 0.031 | [8] 0.039

PCBP3 (UniProt P57721)
Sequence of UniProt P57721 (P57721 whole entry, looked up): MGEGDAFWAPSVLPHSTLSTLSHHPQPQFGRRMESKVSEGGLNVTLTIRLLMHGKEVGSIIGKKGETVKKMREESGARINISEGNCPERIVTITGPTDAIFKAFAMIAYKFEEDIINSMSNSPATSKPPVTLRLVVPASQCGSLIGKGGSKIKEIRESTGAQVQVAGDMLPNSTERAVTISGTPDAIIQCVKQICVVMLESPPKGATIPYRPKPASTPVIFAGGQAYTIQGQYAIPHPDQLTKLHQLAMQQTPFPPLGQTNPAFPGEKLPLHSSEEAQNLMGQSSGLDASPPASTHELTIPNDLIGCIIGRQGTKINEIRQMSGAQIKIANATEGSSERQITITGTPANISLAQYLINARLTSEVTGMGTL
inactive: ibrutinib -0.026 | [1] -0.007 | ralimetinib -0.005 | [2] -0.021 | [3] 0 | [4] -0.04 | [5] -0.006 | [6] 0.053 | [7] -0.02 | [8] -0.028

PFKFB2 (UniProt O60825)
inactive: ibrutinib -0.007 | [1] -0.014 | ralimetinib 0.035 | [2] -0.017 | [3] -0.016 | [4] 0.006 | [5] -0.001 | [6] -0.013 | [7] -0.011 | [8] -0.001

PTMA isoform 2 (UniProt P06454)
Sequence of UniProt P06454 (P06454 whole entry, looked up): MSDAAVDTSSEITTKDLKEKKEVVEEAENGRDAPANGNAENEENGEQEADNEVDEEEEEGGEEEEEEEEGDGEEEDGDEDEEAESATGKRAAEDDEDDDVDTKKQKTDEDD
inactive: ibrutinib -0.053

PRPH isoform 2 (UniProt P41219)
inactive: ibrutinib -0.099 | [1] 0.054 | ralimetinib 0.009 | [2] 0.067 | [3] 0.074 | [4] 0.002 | [5] 0.007 | [6] -0.064 | [7] 0.023 | [8] -0.011

PFAS (UniProt O15067)
inactive: ibrutinib -0.007 | [1] -0.016 | ralimetinib 0.03 | [2] 0.006 | [3] 0.003 | [4] -0.015 | [5] -0.003 | [6] -0.041 | [7] 0.032 | [8] 0.002

PPP2R5C isoform 4 (UniProt Q13362)
inactive: ibrutinib 0.023 | [1] -0.011 | ralimetinib -0.089 | [2] -0.05 | [3] -0.032 | [4] -0.003 | [5] 0.095 | [6] 0.05 | [7] 0.012 | [8] 0.001

PTGR2 (UniProt Q8N8N7)
Sequence of UniProt Q8N8N7 (Q8N8N7 whole entry, looked up): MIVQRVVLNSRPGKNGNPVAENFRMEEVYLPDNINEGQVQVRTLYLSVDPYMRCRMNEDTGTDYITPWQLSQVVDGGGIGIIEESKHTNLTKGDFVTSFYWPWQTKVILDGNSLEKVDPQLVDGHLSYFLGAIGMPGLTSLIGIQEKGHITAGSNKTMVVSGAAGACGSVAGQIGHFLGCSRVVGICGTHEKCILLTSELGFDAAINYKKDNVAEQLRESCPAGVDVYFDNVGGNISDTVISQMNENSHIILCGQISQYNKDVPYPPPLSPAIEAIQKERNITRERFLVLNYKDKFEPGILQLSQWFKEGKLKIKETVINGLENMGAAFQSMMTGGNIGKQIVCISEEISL
inactive: ibrutinib -0.006 | [1] 0.026 | ralimetinib 0.019 | [2] 0.068 | [3] -0.042 | [4] -0.011 | [5] -0.024 | [6] 0.006 | [7] 0.037 | [8] 0.029

POLR2B (UniProt P30876)
inactive: ibrutinib -0.011 | [1] -0.017 | ralimetinib 0.025 | [2] -0.018 | [3] 0.005 | [4] 0.029 | [5] -0.031 | [6] -0.014 | [7] 0.028 | [8] 0.032

PI4KB (UniProt Q9UBF8)
inactive: ibrutinib -0.044 | [1] 0.208 | ralimetinib 0.021 | [2] -0.021 | [3] -0.004 | [4] -0.015 | [5] -0.018 | [6] 0.022 | [7] 0 | [8] 0.012

PLXNB2 (UniProt O15031)
inactive: ibrutinib 0.019 | [1] 0.016 | ralimetinib 0.035 | [2] -0.026 | [3] -0.03 | [4] 0.033 | [5] 0.006 | [6] -0.02 | [7] -0.003 | [8] -0.016

PHGDH (UniProt O43175)
inactive: ibrutinib 0.03 | [1] 0.021 | ralimetinib 0.013 | [2] 0.028 | [3] 0.012 | [4] -0.003 | [5] 0.013 | [6] -0.004 | [7] -0.012 | [8] 0.029

PMPCA (UniProt Q10713)
Sequence of UniProt Q10713 (Q10713 whole entry, looked up): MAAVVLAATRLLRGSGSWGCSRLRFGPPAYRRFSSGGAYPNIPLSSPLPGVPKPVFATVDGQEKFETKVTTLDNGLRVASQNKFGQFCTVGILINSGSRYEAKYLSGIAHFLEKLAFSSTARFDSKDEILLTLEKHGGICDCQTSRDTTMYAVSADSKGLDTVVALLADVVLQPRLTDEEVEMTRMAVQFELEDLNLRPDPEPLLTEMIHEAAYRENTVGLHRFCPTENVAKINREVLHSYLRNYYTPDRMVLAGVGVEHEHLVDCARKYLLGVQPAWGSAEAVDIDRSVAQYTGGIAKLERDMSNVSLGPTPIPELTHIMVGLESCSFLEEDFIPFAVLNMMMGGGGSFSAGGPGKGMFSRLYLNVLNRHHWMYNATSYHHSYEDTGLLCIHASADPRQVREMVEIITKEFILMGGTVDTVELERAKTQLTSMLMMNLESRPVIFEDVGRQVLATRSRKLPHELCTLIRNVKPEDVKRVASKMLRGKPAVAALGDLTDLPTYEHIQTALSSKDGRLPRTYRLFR
inactive: ibrutinib -0.052 | [1] -0.023 | ralimetinib 0.006 | [2] -0.038 | [3] -0.047 | [4] -0.043 | [5] -0.041 | [6] 0.033 | [7] -0.036 | [8] 0.015

PFKP (UniProt Q01813)
inactive: ibrutinib -0.001 | [1] 0.009 | ralimetinib 0.004 | [2] -0.029 | [3] 0.001 | [4] -0.015 | [5] 0.007 | [6] 0.003 | [7] 0.002 | [8] 0.062

PHKA1 (UniProt P46020)
inactive: ibrutinib -0.045 | [1] 0.012 | ralimetinib 0.03 | [2] -0.031 | [3] -0.053 | [4] 0.004 | [5] -0.019 | [6] -0.005 | [7] 0.032 | [8] 0.003

PICALM (UniProt H0YEH1)
inactive: ibrutinib -0.077 | [1] 0.009 | ralimetinib -0.035 | [2] -0.039 | [3] 0.05 | [4] 0.003 | [5] 0.014 | [6] -0.024 | [7] 0.012 | [8] -0.091

PRKRA (UniProt O75569)
Sequence of UniProt O75569 (O75569 whole entry, looked up): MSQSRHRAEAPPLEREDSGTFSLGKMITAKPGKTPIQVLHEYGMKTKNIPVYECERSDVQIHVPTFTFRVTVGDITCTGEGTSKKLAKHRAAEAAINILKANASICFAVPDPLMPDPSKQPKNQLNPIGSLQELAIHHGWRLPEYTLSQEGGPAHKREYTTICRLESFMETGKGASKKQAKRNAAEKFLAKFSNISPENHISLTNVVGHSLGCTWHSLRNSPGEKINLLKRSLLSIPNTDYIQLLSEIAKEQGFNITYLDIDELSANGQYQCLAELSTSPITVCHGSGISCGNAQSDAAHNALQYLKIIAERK
inactive: ibrutinib -0.043 | [1] -0.01 | ralimetinib 0.035 | [2] 0.011 | [3] 0.013 | [4] 0.045 | [5] -0.038 | [6] 0.002 | [7] 0.056 | [8] 0.019

PFKFB3 isoform 4 (UniProt Q16875)
Sequence of UniProt Q16875 (Q16875 whole entry, looked up): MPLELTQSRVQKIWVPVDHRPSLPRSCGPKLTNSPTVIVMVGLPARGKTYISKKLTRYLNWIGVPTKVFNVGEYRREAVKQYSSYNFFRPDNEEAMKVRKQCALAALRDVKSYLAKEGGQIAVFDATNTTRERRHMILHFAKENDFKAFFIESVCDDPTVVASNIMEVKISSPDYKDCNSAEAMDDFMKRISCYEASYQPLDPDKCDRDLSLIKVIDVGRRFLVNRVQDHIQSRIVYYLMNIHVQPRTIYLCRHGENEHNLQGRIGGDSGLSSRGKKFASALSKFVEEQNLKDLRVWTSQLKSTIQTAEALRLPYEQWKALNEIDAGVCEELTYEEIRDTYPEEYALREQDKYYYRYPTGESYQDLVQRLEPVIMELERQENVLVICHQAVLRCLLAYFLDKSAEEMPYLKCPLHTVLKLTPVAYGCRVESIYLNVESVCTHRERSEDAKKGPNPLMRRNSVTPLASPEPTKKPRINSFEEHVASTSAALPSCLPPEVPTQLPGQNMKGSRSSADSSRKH
inactive: ibrutinib -0.015 | [1] 0.11 | ralimetinib 0.044 | [2] -0.003 | [3] 0 | [4] 0.027 | [5] 0.003 | [6] 0.011 | [7] -0.019 | [8] 0.148

PCF11 (UniProt O94913)
inactive: ibrutinib -0.027 | [1] -0.006 | ralimetinib -0.005 | [2] -0.02 | [3] 0.022 | [4] 0.03 | [5] -0.02 | [6] -0.021 | [7] 0.045 | [8] -0.02

PCIF1 (UniProt Q9H4Z3)
inactive: ibrutinib 0.019 | [1] 0.019 | ralimetinib 0.091 | [2] 0.017 | [3] 0 | [4] 0.002 | [5] 0.037 | [6] -0.033 | [7] 0.025 | [8] -0.029

PPP1R8 (UniProt Q12972)
Sequence of UniProt Q12972 (Q12972 whole entry, looked up): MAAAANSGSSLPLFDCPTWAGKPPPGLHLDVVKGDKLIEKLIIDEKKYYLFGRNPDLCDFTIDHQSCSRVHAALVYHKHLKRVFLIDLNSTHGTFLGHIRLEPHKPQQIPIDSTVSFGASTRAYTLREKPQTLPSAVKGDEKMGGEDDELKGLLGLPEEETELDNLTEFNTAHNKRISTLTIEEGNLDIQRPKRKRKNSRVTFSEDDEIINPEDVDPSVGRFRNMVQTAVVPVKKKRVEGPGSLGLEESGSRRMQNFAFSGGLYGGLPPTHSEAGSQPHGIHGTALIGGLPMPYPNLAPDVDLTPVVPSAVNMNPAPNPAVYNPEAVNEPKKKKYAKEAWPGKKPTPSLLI
inactive: ibrutinib -0.029 | [1] -0.026 | ralimetinib -0.039 | [2] -0.031 | [3] 0.011 | [4] -0.011 | [5] -0.034 | [6] 0.002 | [7] -0.036 | [8] -0.028

PTS (UniProt Q03393)
inactive: ibrutinib 0.213 | [1] 0.015 | ralimetinib 0.021 | [2] -0.027 | [3] -0.041 | [4] -0.117 | [5] -0.102 | [6] 0.034 | [7] -0.013 | [8] -0.017
